The nature of assay [1]: qHTS assay for small molecule agonists of the p53 signaling pathway (AID 651631; calls by dose curve; note: nearly all actives have a fitted effect of over 15% in size; note: potency is the fitted concentration of half-maximal effect). A digest of the protocol:
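Stably transfected HCT-116 cells (beta-lactamase behind p53 response elements) get compounds after a 5 h settling period; 16 h later at 37 °C, FRET substrate is loaded and fluorescence read after 2 h.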

The nature of assay [2]: qHTS assay for small molecules that induce genotoxicity in human embryonic kidney cells expressing luciferase-tagged ATAD5 (AID 651632). Note: nearly all actives have a fitted effect of over 15% in size. A digest of the protocol:
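Genotoxicity read-out via ATAD5-luciferase: HEK293T cells, 16 hr compound incubation at 37C, Amplite detection.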

Assay [3] is described as follows: qHTS assay for small molecule agonists of the p53 signaling pathway - cell viability (AID 651633; calls by dose curve;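 note: p53RE-bla HCT reporter cells with a stable beta-lactamase p53 reporter; series mostly up to about 83 µM; nearly all actives have a fitted effect of over 30% in size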). A digest of the protocol:
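p53RE-bla cells were treated with compound for 16 hours at 37 C. Cytotoxicity was then measured as CellTiter-Glo luminescence after 30 min at room temperature.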

A short description of assay [4]: qHTS assay for small molecules that induce genotoxicity in human embryonic kidney cells expressing luciferase-tagged ATAD5 - cell viability (AID 651634; calls by dose curve; note: nearly all actives have a fitted effect of over 25% in size). Put shortly: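 Live-cell protease activity (CellTiter-Fluor, fluorescence) indicates viability. HEK293T cells with luciferase-tagged ATAD5; 15.5 hr compound treatment at 37C.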
Assay [5] can be described thus: qHTS assay for small molecule disruptors of the mitochondrial membrane potential - cell viability (AID 720634; calls by dose curve;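 note: human HepG2 liver cancer cells; series mostly up to about 83 µM; nearly all actives have a fitted effect of over 20% in size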). A digest of the protocol: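 Human hepatoma HepG2 cells were treated for 1 hr with test chemicals, then given m-MPI dye and CellTiter-Glo. Cell viability reflects luminescence proportional to cellular ATP.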
The nature of assay [6]: qHTS assay for small molecule disruptors of the mitochondrial membrane potential (AID 720635). Note: potency is the fitted concentration of half-maximal effect. A digest of the protocol: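 HepG2 cells exposed to compound 1 hr at 37C, then Mito-MPS dye 30 min. Ratio read of aggregate (540/590 nm) versus monomer (490/535 nm) fluorescence.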
Assay [7] can be described thus: qHTS assay to test for compound auto fluorescence at 590 nm (red) in HepG2 cells (AID 720674). Put shortly:
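Seeding: 2,000 HepG2 cells/well, MEM/10% FBS, overnight 37 C. Dosing: compound vs DMSO. Incubation: 1 hr, 37 C, 5% CO2. Read: fluorescence 540 ex/590 em, Rose Bengal sodium as red reference.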

A short description of assay [8]: qHTS assay to test for compound auto fluorescence at 535 nm (green) in HepG2 cells (AID 720675).
Assay [9] in a line: qHTS assay to test for compound auto fluorescence at 460 nm (blue) in HEK293 cells (AID 720678). Put shortly:
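Auto fluorescence in the blue band was quantified as triamterene equivalency. HEK293 cells were seeded at 2,000/well, dosed after a 4-5 hr attachment, and kept overnight at 37C before the 405/460 nm reading.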

Assay [10] is described as follows: qHTS assay to test for compound auto fluorescence at 590 nm (red) in HEK293 cells (AID 720679). Put shortly:
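Autofluorescence equivalency to Rose Bengal sodium, 540/590nm, in HEK293 cells exposed overnight to 23 nL compound per well.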

Data on 18 compounds can be found in PubChem BioAssay (Tox21).

Inconclusive results are not listed. Active and inactive are the calls of the source. Unless noted, calls come from the whole dose curve; as a rule, active = well fitted curve in the direction sought with a large enough effect in the repeat runs; inconclusive = weak or mixed curves; inactive = no such curve, though single readings can be large; an effect the other way counts as inactive or inconclusive.

Turning to `C=C[C@]1(C)C[C@@H](OC(=O)CO)[C@]2(C)[C@H](C)CC[C@]3(CCC(=O)[C@H]32)[C@@H](C)[C@@H]1O`, the Potency result in [1], in assay [2], in [3], in assay [4], in assay [5] and in assay [6] was “inactive” each time. For the same compound, the Potency result in assay [7], in assay [8] and in assay [9] was “inactive” in each case.
With `O=C(O)[C@H](CC(=O)N1C[C@H]2CCCC[C@H]2C1)Cc1ccccc1`, the Potency result in assay [1], in assay [2], in assay [3], in assay [4], in [5] and in [6] was “inactive” in each case. The Potency entry in assay [7], in assay [8] and in assay [9] was “inactive” each time.
Regarding `CCOC(=O)CN[C@@H](C(=O)N1CC[C@H]1C(=O)NCc1ccc(/C(N)=N/O)cc1)C1CCCCC1`, the Potency result in [1], in [2], in assay [3], in [4], in [5] and in assay [6] was “inactive” throughout. For the same compound, the Potency entry in [7], in [8], in [9] and in assay [10] was “inactive” in each case.
Turning to `CCOC(=O)COc1ccc2c(C)c(CCN(CC)CC)c(=O)oc2c1`, the Potency entry in assay [1], in [2], in assay [3], in assay [4], in assay [5] and in assay [6] was “inactive” each time. Besides, the Potency result in assay [7], in assay [8] and in assay [9] was “inactive” throughout.
In the case of `CO[C@H]1[C@@H](O)[C@H](N)[C@@H](O[C@H]2O[C@H]([C@H](C)N)CC[C@H]2N)[C@H](O)[C@@H]1N(C)C(=O)CN`, the Potency entry in assay [1], in assay [2], in [3], in [4], in assay [5] and in [6] was “inactive” throughout. For the same compound, the Potency result in [7], in assay [8], in [9] and in assay [10] was “inactive” each time.
As to `CCCCCCCCCCCCCCCC(=O)OC[C@@H](COP(=O)([O-])OCC[N+](C)(C)C)OC(=O)CCCCCCCCCCCCCCC`, the Potency entry in assay [1], in assay [2], in [3], in assay [4], in assay [5] and in [6] was “inactive” in each case. Besides, the Potency result in [7], in assay [8], in assay [9] and in assay [10] was “inactive” each time.
For `C[C@H]1C[C@H]2[C@@H]3CCC4=CC(=O)C=C[C@]4(C)[C@@]3(F)[C@@H](O)C[C@]2(C)[C@@]1(O)C(=O)CCl`, the Potency entry in assay [1], in [2], in assay [3], in assay [4], in [5] and in assay [7] was “inactive” in each case. The Potency result in assay [8], in assay [9] and in assay [10] was “inactive” throughout. In assay [6], the Potency is 11.9 µM (active).
Take `COCC1=C(C(=O)OC(C)OC(=O)OC(C)C)N2C(=O)[C@@H](NC(=O)/C(=N\OC)c3csc(N)n3)[C@H]2SC1` (stereo partly specified): the Potency result in [1], in assay [2], in assay [3], in [4], in [5] and in assay [6] was “inactive” each time. For the same compound, the Potency entry in [7], in assay [8], in [9] and in assay [10] was “inactive” each time.
On to `N[C@@H](C(=O)N[C@@H]1C(=O)N2C(C(=O)O)=C(CSc3cn[nH]n3)CS[C@H]12)c1ccc(O)cc1`, for which the Potency entry in assay [1], in [2], in [3], in assay [4], in [5] and in assay [6] was “inactive” in each case. Further, the Potency entry in assay [7], in assay [8], in assay [9] and in [10] was “inactive” each time.
As for `CO[C@H]1O[C@@H]2O[C@@]3(C)CC[C@H]4[C@H](C)CC[C@@H]([C@H]1C)[C@@]24OO3`, the Potency result in assay [1], in assay [2], in assay [3], in assay [4], in assay [5] and in [6] was “inactive” in each case. For the same compound, the Potency entry in assay [7], in [8], in assay [9] and in [10] was “inactive” throughout.
With `CN(C(=O)CO)c1c(I)c(C(=O)NCC(O)CO)c(I)c(C(=O)NCC(O)CO)c1I` (stereo unspecified), the Potency entry in assay [1], in assay [2], in assay [3], in assay [4], in assay [5] and in assay [6] was “inactive” each time. Moreover, the Potency entry in assay [7], in assay [8], in assay [9] and in [10] was “inactive” throughout.
As to `O=C(O)c1ccc(OCCn2ccnc2)cc1`, the Potency entry in assay [1], in assay [2], in assay [3], in [4], in [5] and in [6] was “inactive” in each case. Also, the Potency entry in assay [7], in assay [8], in assay [9] and in [10] was “inactive” each time.
`CS(=O)(=O)OCCCNCCCOS(C)(=O)=O`: the Potency result in assay [1], in assay [2], in assay [3], in assay [4], in [5] and in assay [6] was “inactive” in each case. The Potency result in [7], in assay [8], in assay [9] and in assay [10] was “inactive” throughout.
Regarding `Cc1c(N)nc(C(CC(N)=O)NCC(N)C(N)=O)nc1C(=O)NC(C(=O)NC(C)C(O)C(C)C(=O)NC(C(=O)NCCc1nc(-c2nc(C(=O)NCCCN[C@@H](C)c3ccccc3)cs2)cs1)C(C)O)C(O[C@@H]1O[C@@H](CO)[C@@H](O)[C@H](O)[C@@H]1O[C@H]1O[C@H](CO)[C@@H](O)[C@H](OC(N)=O)[C@@H]1O)c1cnc[nH]1` (stereo partly specified), the Potency in assay [1] was 0.15 µM (active). Also, the Potency result in [2], in assay [3], in assay [4], in assay [5], in [6] and in assay [7] was “inactive” in each case. The Potency entry in [8], in assay [9] and in [10] was “inactive” throughout.
Take `O=C(OCCO)c1ccccc1O`: the Potency result in [1], in assay [2], in [3], in assay [4], in assay [5] and in assay [6] was “inactive” each time. In addition, the Potency result in assay [7], in assay [8], in assay [9] and in [10] was “inactive” in each case.
For `CN1[C@@H]2CCC[C@H]1CC(NC(=O)c1nn(C)c3ccccc13)C2` (stereo partly specified), the Potency entry in assay [1], in [2], in assay [3], in assay [4], in [5] and in assay [6] was “inactive” each time. Further, the Potency result in assay [7], in assay [8], in [9] and in assay [10] was “inactive” in each case.
For the compound `N[C@@H](C(=O)N[C@@H]1C(=O)N2C(C(=O)O)=C(Cl)CC[C@H]12)c1ccccc1`, the Potency entry in [1], in assay [2], in assay [3], in assay [4], in assay [5] and in assay [6] was “inactive” throughout. For the same compound, the Potency entry in assay [7], in [8], in [9] and in [10] was “inactive” in each case.
`CC(C)CN(C[C@@H](O)[C@H](Cc1ccccc1)NC(=O)O[C@@H]1CCOC1)S(=O)(=O)c1ccc(N)cc1`: the Potency entry in [1], in [2], in assay [3], in [4], in assay [5] and in [6] was “inactive” throughout. For the same compound, the Potency entry in assay [7], in [8] and in assay [9] was “inactive” throughout.
